Test results reported in PubChem BioAssay.
Calls of active or inactive are those of the source.

Tests used:
[1] = molecular target: Albumin (Bos taurus) (UniProt P02769); experiment: bovine serum albumin binders on microarray, profiling panel, artefact control for SMM control protein annotation, biochemical, small-molecule microarray, Alexa647 label, 635/667 nm fluorescence (AID 1118); conditions: BSA-A647 binding, fluorescence 635 nm, higher = more signal;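 also: score merges 667 nm emission intensity and signal-to-noise per printed compound spot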
[2] = small-molecule microarray binders of probe aXIP, primary screen, biochemical, NeuroSMM set, 635/667 nm fluorescence (AID 1119); conditions: higher = more signal, called active from +8 up or from −8 down;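 also: probe is the protein aXip251-270 applied at 1 µg/mL to compound-printed slides; binding of probe to printed compounds measured as 667 nm fluorescence plus signal to noise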
[3] = small-molecule binders of probe aNOTCH3, primary screen, biochemical, small-molecule microarray, 635/667 nm fluorescence (AID 1120); conditions: higher = more signal;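 also: probe is a biotin-tagged antibody raised against NOTCH3 rather than NOTCH3 protein; score merges spot fluorescence near 667 nm with spot signal to noise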
[4] = small-molecule binders of probe aNOTCH2, primary screen, biochemical, small-molecule microarray, 635/667 nm fluorescence (AID 1121); conditions: higher = more signal;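 also: score merges feature fluorescence read at 667 nm with its signal to noise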
[5] = molecular target: Carbonic anhydrase 2 (Homo sapiens) (UniProt P00918); experiment: CAII small-molecule binders, profiling panel, biochemical, small-molecule microarray, Alexa647-labelled CAII (AID 1122); conditions: CAII-A647 binding fluorescence, higher = more signal
[6] = COS7 lysate on small-molecule microarray, probe aHis, 635 nm (AID 1123); conditions: COS7 cell lysate, fluorescence, higher = more signal;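 also: z-score combines 667nm fluorescence intensity with signal-to-noise per printed compound spot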
[7] = compound binding in COS7 lysate, probe aLAP1, primary screen, cell lysate, small-molecule microarray (AID 1124); conditions: probe aLAP1, fluorescence, higher = more signal;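 also: lysate comes from COS7 cells expressing LAP1 and is applied at 0.3 µg/mL; score merges spot fluorescence near 667 nm with signal-to-noise over triplicate slides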
[8] = tested on: Sam68 (KHDRBS1); experiment: Sam68 small-molecule binders, primary screen, biochemical, small-molecule microarray, 635 nm fluorescence (AID 1125); conditions: small-molecule microarray binding, higher = more signal;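 also: score merges 667 nm channel intensity with signal to noise over triplicate slides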
[9] = tested on: Chordin-like protein 2 (CHRDL2); experiment: CHRDL2 small-molecule binders, primary screen, biochemical, small-molecule microarray, 635 nm fluorescence (AID 1126); conditions: small-molecule microarray binding, fluorescence 635 nm; higher = more signal;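 also: printed compound slides probed with Chrdl2 protein at 4 µg/mL for 1 h at 4 C; score merges 667 nm emission intensity with signal to noise over three replicate slides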
[10] = molecular target: Concanavalin-A (Canavalia ensiformis) (UniProt P02866); experiment: ConA small-molecule binders, primary screen, artefact control for SMM control protein annotation, biochemical, small-molecule microarray, Alexa647 label, 635 nm (AID 1127); conditions: ConA-A647 binding fluorescence, higher = more signal;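 also: z combines 667 nm emission intensity with signal-to-noise across three replicate slides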
[11] = anti-His antibody binders, primary screen, artefact control for SMM control protein annotation, biochemical, small-molecule microarray, 635 nm fluorescence (AID 1128); conditions: anti-His Alexa647 antibody binding, higher = more signal;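 also: score merges feature fluorescence with signal-to-noise for each printed compound spot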
[12] = tested on: Human papillomavirus type 1a E7 protein (residues 1-88); experiment: HPV1a E7 small-molecule binders, primary screen, biochemical, small-molecule microarray, residues 1-88, 635 nm (AID 1129); conditions: small-molecule microarray binding, fluorescence 635 nm; higher = more signal
[13] = molecular target: Focal adhesion kinase 1 (Homo sapiens) (UniProt Q05397); experiment: small-molecule microarray binders of FAK, primary screen, biochemical, 635/667 nm fluorescence, BSA, DTT (AID 1130); conditions: PTK2 binding, 635 nm fluorescence, higher = more signal;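 also: composite of spot emission at 667 nm and signal to noise over triplicate slides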
[14] = tested on: Fibrinogen (Alexa647-labelled); experiment: fibrinogen binders on compound microarrays, profiling panel, artefact control for SMM control-protein annotation, biochemical, small-molecule microarray, 635/667 nm fluorescence (AID 1131); conditions: fibrinogen-A647 binding fluorescence, higher = more signal;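 also: z-score merges 667 nm fluorescence with per-spot signal-to-noise over triplicate slides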
[15] = molecular target: Follistatin (Homo sapiens) (UniProt P19883); experiment: follistatin binders on small-molecule microarrays, primary screen, biochemical, small-molecule microarray, 635/667 nm fluorescence (AID 1132); conditions: FST binding, 635 nm fluorescence, higher = more signal
[16] = molecular target: Fibroblast growth factor 2 (Homo sapiens) (UniProt P09038); experiment: FGF2 binders on small-molecule microarrays, primary screen, biochemical, small-molecule microarray, 635/667 nm fluorescence (AID 1133); conditions: small-molecule microarray binding, FGF2, fluorescence 635/667; higher = more signal
[17] = mitochondrial membrane potential change in A549 cells, profiling panel, cell-based, JC-1 fluorescence, basal, 24 h, 100 nL (AID 1138); conditions: higher = more signal;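 also: A549 lung adenocarcinoma cells under basal conditions with no added stimulus; test concentration not given here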
[18] = tested on: Lefty1; experiment: Lefty1 binders on small-molecule microarrays, primary screen, biochemical, small-molecule microarray, 635/667 nm fluorescence (AID 1139); conditions: small-molecule microarray binding, fluorescence 635/667; higher = more signal
[19] = tested on: wheat germ agglutinin (Triticum aestivum), Alexa647-labelled; experiment: wheat germ agglutinin binders on compound microarrays, profiling panel, artefact control for SMM control-protein annotation, biochemical, small-molecule microarray, 635/667 nm fluorescence (AID 1140); conditions: WGA-A647 binding, 635 nm fluorescence, higher = more signal;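 also: score merges 667 nm feature emission with signal to noise over triplicate slides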
[20] = molecular target: Luciferin 4-monooxygenase (Photinus pyralis) (UniProt P08659); experiment: firefly luciferase enzyme inhibitors, primary screen, biochemical, luminescence, purified enzyme, 2006 set (AID 1141); conditions: SteadyGlo luminescence, 30 min, higher = more signal, called active from +8 up or from −8 down;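 also: cell-free assay with purified firefly luciferase at 100 ng per well in PBS; test concentration not given here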
Luciferin 4-monooxygenase (Photinus pyralis), sequence (P08659 whole entry, looked up): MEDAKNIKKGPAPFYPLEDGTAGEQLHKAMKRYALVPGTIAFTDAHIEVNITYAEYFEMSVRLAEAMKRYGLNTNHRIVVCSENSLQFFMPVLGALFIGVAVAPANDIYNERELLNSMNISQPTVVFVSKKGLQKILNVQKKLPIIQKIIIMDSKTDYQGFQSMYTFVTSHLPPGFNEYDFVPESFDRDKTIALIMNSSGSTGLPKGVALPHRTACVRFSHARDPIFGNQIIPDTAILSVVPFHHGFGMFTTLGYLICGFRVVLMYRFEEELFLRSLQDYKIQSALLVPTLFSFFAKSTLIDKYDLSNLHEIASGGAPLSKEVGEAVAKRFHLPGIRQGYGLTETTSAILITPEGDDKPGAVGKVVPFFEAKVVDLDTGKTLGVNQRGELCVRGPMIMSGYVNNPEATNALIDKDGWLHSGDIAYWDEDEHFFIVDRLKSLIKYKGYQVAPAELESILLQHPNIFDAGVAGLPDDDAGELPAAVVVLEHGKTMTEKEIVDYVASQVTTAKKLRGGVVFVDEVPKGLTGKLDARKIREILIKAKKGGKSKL

Albumin (Bos taurus), sequence (P02769 whole entry, looked up): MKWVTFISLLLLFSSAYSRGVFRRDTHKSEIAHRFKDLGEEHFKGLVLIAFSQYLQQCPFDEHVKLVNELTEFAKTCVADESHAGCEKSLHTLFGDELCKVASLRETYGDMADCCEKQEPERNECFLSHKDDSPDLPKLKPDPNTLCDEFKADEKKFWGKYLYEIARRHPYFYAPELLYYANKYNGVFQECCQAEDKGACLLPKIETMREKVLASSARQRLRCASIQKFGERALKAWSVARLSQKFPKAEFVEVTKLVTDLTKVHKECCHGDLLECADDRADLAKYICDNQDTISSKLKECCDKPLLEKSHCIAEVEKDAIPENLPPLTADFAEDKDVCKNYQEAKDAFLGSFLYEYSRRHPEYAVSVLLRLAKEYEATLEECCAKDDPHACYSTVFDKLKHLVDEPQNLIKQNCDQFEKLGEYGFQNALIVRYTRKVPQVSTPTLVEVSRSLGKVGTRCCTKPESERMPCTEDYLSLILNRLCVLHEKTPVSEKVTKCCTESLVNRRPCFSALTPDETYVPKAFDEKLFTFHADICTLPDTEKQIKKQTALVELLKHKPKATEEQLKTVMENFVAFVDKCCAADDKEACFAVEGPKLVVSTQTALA
Concanavalin-A (Canavalia ensiformis), sequence (P02866 whole entry, looked up): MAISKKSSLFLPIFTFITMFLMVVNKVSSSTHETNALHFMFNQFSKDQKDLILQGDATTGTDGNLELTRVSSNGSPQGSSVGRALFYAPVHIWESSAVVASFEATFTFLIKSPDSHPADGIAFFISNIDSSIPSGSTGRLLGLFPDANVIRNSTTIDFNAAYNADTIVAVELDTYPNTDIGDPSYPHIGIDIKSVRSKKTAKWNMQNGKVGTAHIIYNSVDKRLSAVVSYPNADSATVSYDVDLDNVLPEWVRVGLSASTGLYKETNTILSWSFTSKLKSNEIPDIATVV
Fibroblast growth factor 2 (Homo sapiens), sequence (P09038 whole entry, looked up): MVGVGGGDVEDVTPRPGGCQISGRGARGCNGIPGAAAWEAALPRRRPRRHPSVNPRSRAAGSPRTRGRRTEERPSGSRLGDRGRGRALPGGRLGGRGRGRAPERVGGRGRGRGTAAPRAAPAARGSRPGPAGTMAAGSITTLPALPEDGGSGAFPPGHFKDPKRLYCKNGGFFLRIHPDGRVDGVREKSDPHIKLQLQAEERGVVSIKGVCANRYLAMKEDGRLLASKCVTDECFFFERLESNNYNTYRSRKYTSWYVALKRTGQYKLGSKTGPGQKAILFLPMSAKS
Focal adhesion kinase 1 (Homo sapiens), sequence (Q05397 whole entry, looked up): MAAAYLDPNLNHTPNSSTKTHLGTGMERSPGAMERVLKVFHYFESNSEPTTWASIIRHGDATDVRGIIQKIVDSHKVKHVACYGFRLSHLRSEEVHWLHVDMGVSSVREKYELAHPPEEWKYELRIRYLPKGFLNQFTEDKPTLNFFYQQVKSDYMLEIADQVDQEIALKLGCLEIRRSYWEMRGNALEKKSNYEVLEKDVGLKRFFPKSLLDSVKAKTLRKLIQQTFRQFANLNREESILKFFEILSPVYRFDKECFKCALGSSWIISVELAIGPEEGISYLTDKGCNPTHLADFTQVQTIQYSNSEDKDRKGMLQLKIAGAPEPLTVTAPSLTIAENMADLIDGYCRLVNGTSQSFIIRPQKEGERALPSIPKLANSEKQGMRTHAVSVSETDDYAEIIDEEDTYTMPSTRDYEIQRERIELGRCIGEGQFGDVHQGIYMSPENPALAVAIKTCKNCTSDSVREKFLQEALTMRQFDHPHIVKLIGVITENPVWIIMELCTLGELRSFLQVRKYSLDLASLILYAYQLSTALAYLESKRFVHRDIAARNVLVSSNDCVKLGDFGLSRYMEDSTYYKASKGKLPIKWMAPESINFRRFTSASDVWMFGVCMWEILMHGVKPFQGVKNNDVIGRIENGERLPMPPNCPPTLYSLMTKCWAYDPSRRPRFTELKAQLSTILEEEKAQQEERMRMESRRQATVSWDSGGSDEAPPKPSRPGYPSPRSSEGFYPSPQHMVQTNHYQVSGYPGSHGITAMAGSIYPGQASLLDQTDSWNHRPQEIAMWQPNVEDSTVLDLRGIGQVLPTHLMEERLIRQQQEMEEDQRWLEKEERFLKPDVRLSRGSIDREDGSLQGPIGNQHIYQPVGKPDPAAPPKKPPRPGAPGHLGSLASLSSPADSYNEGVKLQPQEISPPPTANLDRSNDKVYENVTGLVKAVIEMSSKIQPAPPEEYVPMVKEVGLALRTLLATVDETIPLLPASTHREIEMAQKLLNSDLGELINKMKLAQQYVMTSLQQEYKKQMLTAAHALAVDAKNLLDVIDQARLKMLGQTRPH
Follistatin (Homo sapiens), sequence (P19883 whole entry, looked up): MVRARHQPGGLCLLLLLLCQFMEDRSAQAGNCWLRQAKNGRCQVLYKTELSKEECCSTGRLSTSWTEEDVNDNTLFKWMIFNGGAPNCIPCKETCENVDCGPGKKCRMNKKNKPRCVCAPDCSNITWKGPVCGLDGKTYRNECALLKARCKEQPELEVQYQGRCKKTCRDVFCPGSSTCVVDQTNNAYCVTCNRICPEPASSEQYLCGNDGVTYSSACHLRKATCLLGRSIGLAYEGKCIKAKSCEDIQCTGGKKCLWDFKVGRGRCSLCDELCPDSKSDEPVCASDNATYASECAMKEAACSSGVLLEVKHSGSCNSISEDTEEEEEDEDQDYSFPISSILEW

SMILES	composite z-score [1]	composite Z-score [2]	composite z-score [3]	composite z-score [4]	composite z-score [5]	composite z-score [6]	composite z-score [7]	composite z-score [8]	composite z-score [9]	composite z-score [10]	composite z-score [11]	composite z-score [12]	composite z-score [13]	composite z-score [14]	composite z-score [15]	composite z-score [16]	z-score [17]	composite z-score [18]	composite z-score [19]	z-score [20]
NC(=O)NCC#Cc1ccc2c(c1)[C@]1(C(=O)N2)[C@H](c2ccc(OCCO)cc2)N2[C@H](c3ccccc3)[C@H](c3ccccc3)OC(=O)[C@H]2[C@@H]1C(=O)N1CCN(c2ncccn2)CC1	-0.17	-0.991 (inactive)	0.108	0.0101	0.257	0.815	0.332	0.776	0.903	0.698	-0.192	0.973	0.0718	0.879	1.34	0.502	-1.1	1.08	0.444	-1.33 (inactive)
O=C1O[C@H](c2ccccc2)[C@H](c2ccccc2)N2[C@H]1[C@@H](C(=O)N1CCCCCCC1)[C@]1(C(=O)Nc3ccccc31)[C@H]2c1ccc(O)cc1	0.052	8.41 (active)	2.34	1.24	0.764	4.65	1.65	1.31	1.71	1.17	3.64	1.34	3.9	0.514	1.55	1.54	0.0754	1.85	1.77	-0.809 (inactive)
CO[C@H]1O[C@H](CO)[C@@H](OC(=O)Nc2cccc(F)c2)[C@H](OC(=O)Nc2ccc3c(c2)OCO3)[C@H]1OC(=O)Nc1ccc2c(c1)OCO2	0.445	0.859 (inactive)	0.0225	-0.0508	0.728	2.23	0.315	1.3	0.163	0.731	1.62	1.26	0.807	0.884	1.32	0.819	-0.358	0.9	1.15	-5.24 (inactive)
O=C(Nc1cc(Br)ccc1C(=O)NCc1cccc(O)c1)c1ccccc1	0.8	-0.0662 (inactive)	0.151	-0.0901	0.62	0.891	0.808	0.778	0.279	1.18	1.95	1.02	0.243	0.828	0.0635	0.324	0.252	-0.241	1.01	-0.0565 (inactive)
N#Cc1ccc(NN2C(C(O)c3ccccc3)C=CC3C(=O)N(c4ccccc4)C(=O)C32)cc1 (stereo not given)	0.801	0.151 (inactive)	0.222	0.0288	0.809	1.97	0.191	0.0437	-0.605	-0.0029	0.324	0.954	0.452	-0.456	0.927	-0.217	1.41	-0.272	0.635	0.884 (inactive)
O=C(C=C(CC(O)c1cccc(Cl)c1)OCCF)OCCF (stereo not given)	0.912	-0.361 (inactive)	-0.0903	-0.0746	0.0119	0.143	0.624	-2.33	-0.594	-0.444	-0.144	-1.59	-0.401	-1.35	-0.885	-0.576	0.0691	-0.94	-0.442	0.364 (inactive)
COCCCNC(=O)[C@@]1(Cc2ccccc2)COC(c2ccc(OCCCO)cc2)=N1	0.838	0.6 (inactive)	0.0813	-0.0307	0.739	3.02	0.77	1.31	-0.554	0.825	2.66	1.21	0.953	1	0.645	0.986	0.814	-1.07	0.509	0.272 (inactive)
COC(=O)[C@H]1N=C(c2ccc(OCCCO)cc2)O[C@H]1c1ccccc1CN=[N+]=[N-]	0.394	-0.391 (inactive)	0.23	-0.0174	0.41	1.78	0.427	0.0826	-0.935	0.8	0.96	-0.189	0.605	0.825	0.107	-0.372	0.758	-0.139	0.434	-8.1 (active)
C=CCOC(=O)[C@@H]1[C@H]2C(=O)O[C@H](c3ccccc3)[C@H](c3ccccc3)N2[C@H](c2ccc(OCCOC(=O)[C@@H]3C[C@@H]4C(=O)N5CCC[C@H]5C(=O)N4[C@@H]3c3cccc(OCCO)c3)cc2)[C@@]12C(=O)Nc1ccc(I)cc12	0.226	-0.244 (inactive)	-0.055	-0.101	0.0553	1.34	0.167	1.29	1	1.14	1.16	1.07	0.468	0.4	1.43	1.92	-1.17	1.42	0.504	1.13 (inactive)
COC(=O)[C@@]1(Cc2ccc(F)cc2)[C@H]2c3cc(C(=O)N(C)C)n(CCSCCO)c3C[C@H]2CN1C(=O)c1ccccc1	1.04	0.116 (inactive)	0.0179	-0.0568	0.726	2.15	0.96	0.584	0.191	-0.103	2.06	0.674	0.879	0.241	0.297	-0.254	0.554	-0.601	0.45	0.0635 (inactive)
